Out of some 5,500 compounds screened, about 2,000 (36%) were called active. Another 18% or so got no clear call; they are omitted. Rule as the data show it: active = normalized growth mostly below about 0.91 (no sharp cut-off); inconclusive = no clear call, values can overlap the other calls; inactive = mostly above about 0.92. The list shows a part of the results.
Test: chemical genetic growth profiling, strain panel (AID 1159580);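 also: tested at 20 µM; growth read once vehicle control cultures reached saturation at 30 °C; 1 = growth at the plate median or of vehicle wells; lower values mean less growth of the strain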
Settings: growth OD
[1] = S. cerevisiae deletion strains, locus YAL040C, strain CLN3, hits give low values
[2] = S. cerevisiae deletion strains, locus YCL061C, strain MRC1 (second series), hits give low values
[3] = S. cerevisiae deletion strains, locus YER002W, strain NOP16, hits give low values
[4] = S. cerevisiae deletion strains, locus YGR078C, strain PAC10, hits give low values
[5] = S. cerevisiae deletion strains, locus YMR263W, strain SAP30, hits give low values
[6] = S. cerevisiae deletion strains, locus YNL153C, strain GIM3, hits give low values
[7] = S. cerevisiae deletion strains, locus YNL175C, strain NOP13, hits give low values
[8] = S. cerevisiae deletion strains, locus YNL197C, strain WHI3, hits give low values
[9] = S. cerevisiae deletion strains, locus YNL224C, strain SQS1, hits give low values
[10] = S. cerevisiae deletion strains, locus YOR083W, strain WHI5 (second series), hits give low values
[11] = S. cerevisiae deletion strains, locus YAL013W, strain DEP1, hits give low values
[12] = S. cerevisiae deletion strains, locus YDR150W, strain NUM1, hits give low values
[13] = S. cerevisiae deletion strains, locus YPL055C, strain LGE1, hits give low values

Measured: normalized growth

CCCC1O[C@@H]2C[C@H]3[C@@H]4CCC5=CC(=O)C=C[C@]5(C)[C@H]4[C@@H](O)C[C@]3(C)[C@]2(C(=O)CO)O1 (stereo partly drawn)
inactive: [1] 1.06 | [2] 0.998 | [3] 1.01 | [4] 1.02 | [5] 1 | [6] 0.982 | [7] 0.994 | [8] 0.974 | [9] 1.01 | [10] 0.992

CN1CCC2(CCN3CCc4c(oc5ccccc45)C3C2)N(C)C1=O (stereo not drawn)
inactive: [11] 1.02 | [1] 1 | [2] 1 | [12] 0.996 | S. cerevisiae deletion strains, locus YDR363W, strain ESC2, hits give low values 1.02 | [3] 1.01 | [5] 1 | [6] 1 | [7] 1 | [8] 1.01 | [9] 1.01 | [10] 1.02 | [13] 1

Cc1cc(OC(=O)c2c(C)cc(OC(=O)c3c(C)cc(O)cc3O)cc2O)cc(O)c1C(=O)O
active: S. cerevisiae deletion strains, locus YKL009W, strain mrt4, hits give low values 0.76
inactive: [11] 1.02 | S. cerevisiae deletion strains, locus YBR021W, strain FUR4, hits give low values 0.985 | S. cerevisiae deletion strains, locus YBR229C, strain ROT2, hits give low values 1.03 | S. cerevisiae deletion strains, locus YCL029C, strain bik1, hits give low values 0.973 | S. cerevisiae deletion strains, locus YDL035C, strain GPR1, hits give low values 0.997 | S. cerevisiae deletion strains, locus YDL074C, strain BRE1, hits give low values 1.01 | S. cerevisiae deletion strains, locus YDL101C, strain DUN1, hits give low values 1.02 | S. cerevisiae deletion strains, locus YDL134C, strain PPH21, hits give low values 1.03 | S. cerevisiae deletion strains, locus YDL185W, strain tfp1, hits give low values 0.99 | S. cerevisiae deletion strains, locus YDL192W, strain arf1, hits give low values 0.979 | S. cerevisiae deletion strains, locus YDR101C, strain arx1, hits give low values 0.971 | [12] 1.03 | S. cerevisiae deletion strains, locus YDR162C, strain NBP2, hits give low values 0.998 | S. cerevisiae deletion strains, locus YDR318W, strain mcm21, hits give low values 0.967 | S. cerevisiae deletion strains, locus YDR388W, hits give low values 0.992 | S. cerevisiae deletion strains, locus YDR502C, strain sam2, hits give low values 0.991 | S. cerevisiae deletion strains, locus YER110C, hits give low values 0.986 | S. cerevisiae deletion strains, locus YER155C, strain BEM2, hits give low values 1.03 | S. cerevisiae deletion strains, locus YER167W, strain BCK2, hits give low values 1 | S. cerevisiae deletion strains, locus YGL078C, strain dbp3, hits give low values 1 | S. cerevisiae deletion strains, locus YGL086W, strain mad1, hits give low values 0.98 | S. cerevisiae deletion strains, locus YGL248W, strain PDE1, hits give low values 1.04 | [4] 1 | S. cerevisiae deletion strains, locus YGR135W, strain pre9, hits give low values 0.999 | S. cerevisiae deletion strains, locus YGR229C, strain SMI1, hits give low values 0.953 | S. cerevisiae deletion strains, locus YGR252W, strain gcn5, hits give low values 0.872 | S. cerevisiae deletion strains, locus YHR030C, strain SLT2, hits give low values 1.02 | S. cerevisiae deletion strains, locus YHR079C, strain IRE1 (second series), hits give low values 0.971 | S. cerevisiae deletion strains, locus YHR094C, strain hxt1, hits give low values 1.01 | S. cerevisiae deletion strains, locus YHR129C, strain ARP1, hits give low values 1.02 | S. cerevisiae deletion strains, locus YHR200W, strain rpn10, hits give low values 0.994 | S. cerevisiae deletion strains, locus YIL066C, strain RNR3, hits give low values 1.01 | S. cerevisiae deletion strains, locus YIL073C, strain SPO22, hits give low values 0.956 | S. cerevisiae deletion strains, locus YIL125W, strain kgd1, hits give low values 1.02 | S. cerevisiae deletion strains, locus YIR030C, strain dcg1, hits give low values 0.998 | S. cerevisiae deletion strains, locus YJL095W, strain BCK1, hits give low values 0.986 | S. cerevisiae deletion strains, locus YJL134W, strain LCB3, hits give low values 1.02 | S. cerevisiae deletion strains, locus YJL168C, strain set2, hits give low values 0.999 | S. cerevisiae deletion strains, locus YJL187C, strain SWE1 (second series), hits give low values 1.01 | S. cerevisiae deletion strains, locus YJR043C, strain POL32, hits give low values 0.981 | S. cerevisiae deletion strains, locus YJR075W, strain HOC1, hits give low values 0.979 | S. cerevisiae deletion strains, locus YKL068W, hits give low values 1 | S. cerevisiae deletion strains, locus YKL085W, strain MDH1 (second series), hits give low values 0.975 | S. cerevisiae deletion strains, locus YKL085W, strain MDH1, hits give low values 0.975 | S. cerevisiae deletion strains, locus YKL190W, strain CNB1, hits give low values 1.02 | S. cerevisiae deletion strains, locus YKR001C, strain vps1, hits give low values 0.967 | S. cerevisiae deletion strains, locus YLR039C, strain RIC1, hits give low values 0.997 | S. cerevisiae deletion strains, locus YLR058C, strain SHM2, hits give low values 1.02 | S. cerevisiae deletion strains, locus YLR102C, strain apc9, hits give low values 1.01 | S. cerevisiae deletion strains, locus YLR262C, strain YPT6, hits give low values 1 | S. cerevisiae deletion strains, locus YLR268W, strain sec22, hits give low values 0.982 | S. cerevisiae deletion strains, locus YLR330W, strain CHS5, hits give low values 1.01 | S. cerevisiae deletion strains, locus YLR342W, strain FKS1 (second series), hits give low values 0.937 | S. cerevisiae deletion strains, locus YLR371W, strain rom2, hits give low values 0.999 | S. cerevisiae deletion strains, locus YLR418C, strain cdc73, hits give low values 0.959 | S. cerevisiae deletion strains, locus YML016C, strain PPZ1, hits give low values 1.03 | S. cerevisiae deletion strains, locus YML032C, strain rad52, hits give low values 0.965 | S. cerevisiae deletion strains, locus YML124C, strain tub3, hits give low values 1.01 | S. cerevisiae deletion strains, locus YMR078C, strain ctf18, hits give low values 1 | S. cerevisiae deletion strains, locus YMR223W, strain ubp8, hits give low values 0.967 | [5] 1.02 | S. cerevisiae deletion strains, locus YMR307W, strain GAS1, hits give low values 0.862 | S. cerevisiae deletion strains, locus YNL067W, strain RPL9B, hits give low values 1.01 | S. cerevisiae deletion strains, locus YNL128W, strain TEP1, hits give low values 1.04 | [6] 1.02 | S. cerevisiae deletion strains, locus YNL233W, strain BNI4, hits give low values 0.995 | S. cerevisiae deletion strains, locus YNL250W, strain rad50, hits give low values 0.997 | S. cerevisiae deletion strains, locus YNL271C, strain bni1, hits give low values 0.985 | S. cerevisiae deletion strains, locus YNL298W, strain CLA4, hits give low values 0.981 | S. cerevisiae deletion strains, locus YNL307C, strain MCK1, hits give low values 0.966 | S. cerevisiae deletion strains, locus YNL322C, strain KRE1, hits give low values 1.03 | S. cerevisiae deletion strains, locus YNR052C, strain pop2, hits give low values 0.972 | S. cerevisiae deletion strains, locus YOL006C, strain TOP1, hits give low values 0.993 | S. cerevisiae deletion strains, locus YOL012C, strain htz1 0.878 | S. cerevisiae deletion strains, locus YOL147C, strain pex11, hits give low values 0.999 | S. cerevisiae deletion strains, locus YOR061W, strain CKA2, hits give low values 1.02 | S. cerevisiae deletion strains, locus YOR069W, strain VPS5, hits give low values 1.01 | S. cerevisiae deletion strains, locus YOR136W, strain idh2, hits give low values 0.982 | S. cerevisiae deletion strains, locus YOR144C, strain elg1, hits give low values 1.01 | S. cerevisiae deletion strains, locus YOR184W, strain ser1, hits give low values 0.95 | S. cerevisiae deletion strains, locus YOR316C, strain cot1, hits give low values 0.996 | [13] 1.03 | S. cerevisiae deletion strains, locus YPL241C, strain CIN2, hits give low values 1.02 | S. cerevisiae deletion strains, locus YPR119W, strain clb2, hits give low values 1 | S. cerevisiae deletion strains, locus YPR141C, strain kar3, hits give low values 1.01 | S. cerevisiae deletion strains, locus YPR163C, strain tif3, hits give low values 1 | S. cerevisiae deletion strains, locus YPR167C, strain met16, hits give low values 1.01 | S. cerevisiae deletion strains, strain wtn01, hits give low values 0.994 | S. cerevisiae strains, strain wild type, hits give low values 1

— PubChem BioAssay AID1159580 (chemical genetic matrix, 2015)
